# According to PubChem BioAssay (NCATS):
# Records with an inconclusive call do not appear. Entries that show only a call come without a potency. For some of these results: Potency and affinity values are given separately. The source made the active and inactive calls.
# Columns and labels:
# [1] = Ebola virus entry reporter assay, green channel fluorescence
# [2] = Ebola virus entry cell assay, ratio channel
# [3] = Ebola virus entry assay, reporter ratio channel; AC50: Channel type: primary unless noted; outcome: Channel type: primary unless noted
# [4] = High-throughput drug toxicity screening in the BPDCN cell line Gen2.2 (AID 1224824); conditions: Gen2.2 BPDCN cells; at 45.8 µM (top of the series) unless noted;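 further: cells exposed to compounds for 48 h before reading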
# Procedure, shortened: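 Gen2.2 cells (500/well) in phenol red-free RPMI with 10% FBS were exposed to compounds for 48 h at 37 °C, 5% CO2. Viability was read by CellTiter-Glo luminescence and normalized to DMSO (100%) and 9.2 uM bortezomib (0%).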
# [5] = High-throughput drug toxicity screening in the BPDCN cell line Cal-1 (AID 1224825); conditions: Cal-1 BPDCN cell viability, qHTS; at 45.8 µM (top of the series) unless noted
# Procedure, shortened: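 Percent activity derived from CellTiter-Glo luminescence, scaling DMSO to 100% and 9.2 uM final bortezomib to 0%. BPDCN Cal-1 cells (500/well, RPMI plus 10% FBS) incubated with compounds 48 hours at 37C before reading.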
# [6] = qHTS assay for measurement of the activity of small molecule inhibitors on Zika virus induced Caspase-3 activity in human iPSC derived neural progenitor cells (hNPCs) (AID 1224857; active means well fitted curve in the direction sought with a large enough effect; an effect the other way counts as inactive or inconclusive; further: nearly all actives have a fitted effect of over 65% in size); conditions: hNPCs ZIKV-induced caspase-3/7, Caspase-Glo luminescence, 6 h; series mostly up to 45.7 µM
# Procedure, shortened: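 Zika virus (2 FFU/cell) infection of human iPSC-derived NPCs, 6 h, following 1 h compound preincubation. Read-out: Caspase-Glo 3/7 luminescence.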
# [7] = qHTS assay for measurement of the activity of small molecule inhibitors on Zika virus induced Caspase-3 activity in human astrocytoma cells (AID 1224859; active means well fitted curve in the direction sought with a large enough effect; an effect the other way counts as inactive or inconclusive); conditions: SNB-19 ZIKV-induced caspase-3/7, luminescence, 6 h; series mostly up to 45.7 µM
# Procedure, shortened: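 Caspase activation in ZIKV-infected SNB-19 cells (2 FFU/cell, 6 h) measured by Caspase-Glo 3/7 luminescence after 30 min RT; compound pre-incubated 1 h; normalised to uninfected and infected controls.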
# [8] = qHTS Screen of the MIPE 4.0 Collection Against Ewings Sarcoma (RDES) (AID 1259252; active means well fitted curve in the direction sought with a large enough effect; an effect the other way counts as inactive or inconclusive; further: potency means the concentration at half of the fitted maximal effect; nearly all actives have a fitted effect of over 35% in size); conditions: RD-ES Ewing sarcoma viability, CellTiter-Glo, 48 h; series mostly up to 45.8 µM
# Procedure, shortened: (§1)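 Cells plated in serum-containing RPMI (5% FBS) and treated with compound dilutions for 48 h. Readout luminescent viability; normalization relied on vehicle (no inhibition) and media-only columns (full inhibition).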
# [9] = qHTS Screen of the MIPE 4.0 Collection Against Ewings Sarcoma (TC71) (AID 1259253; active means well fitted curve in the direction sought with a large enough effect; an effect the other way counts as inactive or inconclusive; further: potency means the concentration at half of the fitted maximal effect; nearly all actives have a fitted effect of over 40% in size); conditions: TC71 Ewing sarcoma viability, CellTiter-Glo, 48 h; series mostly up to 45.8 µM
# Procedure, shortened: as §1
# [10] = qHTS Screen of the MIPE 4.0 Collection Against Ewings Sarcoma (TC32) (AID 1259256; active means well fitted curve in the direction sought with a large enough effect; an effect the other way counts as inactive or inconclusive; further: potency means the concentration at half of the fitted maximal effect; nearly all actives have a fitted effect of over 45% in size); conditions: TC32 Ewing sarcoma viability, CellTiter-Glo, 48 h; series mostly up to 45.8 µM
# Procedure, shortened: as §1
# [11] = qHTS assay to identify small molecule inhibitors of chordoma cells - UCH-1 (AID 1259355; active means well fitted curve in the direction sought with a large enough effect; an effect the other way counts as inactive or inconclusive; further: nearly all actives have a fitted effect of over 55% in size); conditions: UCH-1 chordoma viability, CellTiter-Glo, 48 h, combination; series mostly up to 46.1 µM
# Procedure, shortened: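 800 cells/well, overnight attach; compounds pinned at 15 concs, then auranofin/camptothecin/doxorubicin/rubitecan/topotecan combo added; 48hr 37 C, 5% CO2; CellTiter-Glo, 30min RT, luminescence.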
# [12] = qHTS assay to identify small molecule inhibitors of chordoma cells - UCH-2 (AID 1259356; active means well fitted curve in the direction sought with a large enough effect; an effect the other way counts as inactive or inconclusive); conditions: UCH-2 chordoma viability, CellTiter-Glo ATP luminescence, 48 h; series mostly up to 46.1 µM
# [13] = Ebola virus entry assay, blue channel (ratio component)
# [14] = Immunotoxin (SS1P) sensitization/mitigation study. Vehicle arm (DMEM) (AID 1159513); conditions: cell viability with vehicle (DMEM); series mostly up to 46.1 µM; further: potency means the concentration at half of the fitted maximal effect
structure (smiles),measurement,setting,value
CC(C)C[C@H]1C(=O)N2CCC[C@H]2[C@]2(O)O[C@](NC(=O)[C@@H]3C=C4c5cccc6[nH]c(Br)c(c56)C[C@H]4N(C)C3)(C(C)C)C(=O)N12,outcome,[1],inactive
same,outcome,[2],inactive
CN1CCN(CCC=C2c3ccccc3Sc3ccc(S(=O)(=O)N(C)C)cc32)CC1,outcome,[3],inactive [Channel type: confirmation]
same,AC50,[2],4.47 µM (active)
CC(C)NCC(O)c1ccc(NS(C)(=O)=O)cc1 (stereo not given),outcome,[2],inactive
N#Cc1ccc2c(c1)N(CCCN1CCC(O)CC1)c1ccccc1S2,AC50,[2],22.4 µM (active)
O=C(O[C@H]1CN2CCC1CC2)N1CCc2ccccc2[C@@H]1c1ccccc1,AC50,[2],7.94 µM (active)
C[C@]12C=CC(=O)N[C@@H]1CC[C@@H]1[C@@H]2CC[C@]2(C)[C@@H](C(=O)Nc3cc(C(F)(F)F)ccc3C(F)(F)F)CC[C@@H]12,outcome,[2],inactive
CNCCC=C1c2ccccc2CCc2ccccc21,AC50,[2],7.94 µM (active)
C[C@](O)(CS(=O)(=O)c1ccc(F)cc1)C(=O)Nc1ccc(C#N)c(C(F)(F)F)c1,outcome,[2],inactive
same,"cell viability, % of control (lower = more cytotoxic)",[4],14%
same,viability (% of control),[5],5.28%
same,outcome,[6],inactive
same,outcome,[7],inactive
same,Potency,[8],1.87 µM (active)
same,Potency,[9],3.72 µM (active)
same,Potency,[10],4.69 µM (active)
same,outcome,[11],inactive
same,outcome,[12],inactive
CCOc1ccccc1OCC1CNCCO1 (stereo not given),outcome,[3],inactive
same,outcome,[13],inactive
COc1cccc2c1C(=O)c1c(O)c3c(c(O)c1C2=O)C[C@@](O)(C(C)=O)C[C@H]3O[C@H]1C[C@H](N)[C@H](O)[C@H](C)O1,outcome,[3],inactive [Channel type: confirmation]
same,outcome,[13],inactive
same,AC50,[2],5.62 µM (active)
O=C(NCC(O)CO)c1c(I)c(C(=O)NCC(O)CO)c(I)c(N(CCO)C(=O)CO)c1I (stereo not given),outcome,[3],inactive
same,outcome,[13],inactive
CC(C)[C@H]1C(=O)N2CCC[C@H]2[C@]2(O)O[C@](NC(=O)[C@@H]3C[C@@H]4c5cccc6[nH]cc(c56)C[C@H]4N(C)C3)(C(C)C)C(=O)N12,outcome,[1],inactive
same,outcome,[2],inactive
CCN(CC)CC#CCOC(=O)C(O)(c1ccccc1)C1CCCCC1 (stereo not given),outcome,[2],inactive
Cc1cc(C(C#N)c2ccc(Cl)cc2)c(Cl)cc1NC(=O)c1cc(I)cc(I)c1O (stereo not given),outcome,[3],inactive
same,outcome,[13],inactive
CCCCC(CC)CN1CN(CC(CC)CCCC)CC(C)(N)C1 (stereo not given),outcome,[3],inactive
same,outcome,[13],inactive
CC(=O)O[C@H]1C(=O)[C@@]2(C)[C@H]([C@H](OC(=O)c3ccccc3)[C@]3(O)C[C@H](OC(=O)[C@H](O)[C@@H](NC(=O)c4ccccc4)c4ccccc4)C(C)=C1C3(C)C)[C@]1(OC(C)=O)CO[C@@H]1C[C@@H]2O,outcome,[1],inactive
same,outcome,[2],inactive
CO[C@H]1C=CO[C@@]2(C)Oc3c(C)c(O)c4c(O)c(c(/C=N/N5CCN(C6CCCC6)CC5)c(O)c4c3C2=O)NC(=O)/C(C)=C\C=C[C@H](C)[C@H](O)[C@@H](C)[C@@H](O)[C@@H](C)[C@H](OC(C)=O)[C@@H]1C,outcome,[1],inactive
same,outcome,[2],inactive
C=CC[C@@H]1C=C(C)C[C@H](C)C[C@H](OC)[C@H]2O[C@@](O)(C(=O)C(=O)N3CCCC[C@H]3C(=O)O[C@H](C(C)=C[C@@H]3CC[C@H](O)[C@H](OC)C3)[C@@H](C)[C@@H](O)CC1=O)[C@@H](C)C[C@@H]2OC,outcome,[2],inactive
CO[C@H]1C[C@@H]2CC[C@@H](C)[C@@](O)(O2)C(=O)C(=O)N2CCCC[C@@H]2C(=O)O[C@H]([C@@H](C)C[C@@H]2CC[C@H](O)[C@H](OC)C2)CC(=O)[C@H](C)C=C(C)[C@@H](O)[C@@H](OC)C(=O)[C@H](C)C[C@H](C)C=CC=CC=C1C,outcome,[3],inactive [Channel type: confirmation]
same,outcome,[13],inactive
same,outcome,[2],inactive
CCOC(=O)CCC(=O)O[C@H]1[C@H](O[C@@H]2[C@@H](C)[C@H](O[C@H]3C[C@@](C)(OC)[C@@H](O)[C@H](C)O3)[C@@H](C)C(=O)O[C@H](CC)[C@@](C)(O)[C@H](O)[C@@H](C)C(=O)[C@H](C)C[C@@]2(C)O)O[C@H](C)C[C@@H]1N(C)C,outcome,[1],inactive
same,outcome,[2],inactive
COc1cc([C@@H]2c3cc4c(cc3[C@@H](O[C@@H]3O[C@@H]5CO[C@@H](c6cccs6)O[C@@H]5[C@H](O)[C@@H]3O)[C@H]3COC(=O)[C@H]23)OCO4)cc(OC)c1O,outcome,[2],inactive
CN(C)CCOc1ccc(/C(=C(/CCCl)c2ccccc2)c2ccccc2)cc1,outcome,[3],inactive [Channel type: confirmation]
same,outcome,[13],inactive
same,AC50,[2],3.55 µM (active)
CO[C@@H]1[C@@H](O[C@@H]2O[C@H](C)[C@@H](O[C@H]3C[C@@](C)(O)[C@@H](O)[C@H](C)O3)[C@H](N(C)C)[C@H]2O)[C@@H](CC=O)C[C@@H](C)[C@@H](O[C@@H]2CC[C@H](N(C)C)[C@@H](C)O2)/C=C/C=C/C[C@@H](C)OC(=O)C[C@H]1O,AC50,[2],11.2 µM (active)
CCOC(=O)C1=C(COCCN)NC(C)=C(C(=O)OC)C1c1ccccc1Cl (stereo not given),outcome,[2],inactive
CN1CCN2c3ncccc3Cc3ccccc3C2C1 (stereo not given),outcome,[2],inactive
CO[C@H]1C[C@@H]2CC[C@@H](C)[C@@](O)(O2)C(=O)C(=O)N2CCCC[C@@H]2C(=O)O[C@H]([C@H](C)C[C@@H]2CC[C@H](OCCO)[C@H](OC)C2)CC(=O)[C@H](C)C=C(C)[C@@H](O)[C@@H](OC)C(=O)[C@H](C)C[C@H](C)C=CC=CC=C1C,outcome,[3],inactive [Channel type: confirmation]
same,outcome,[13],inactive
same,AC50,[2],14.1 µM (active)
same,Potency,[14],23.5 µM (active)
COc1cc([C@@H]2c3cc4c(cc3C(O[C@@H]3O[C@@H]5CO[C@@H](C)O[C@H]5[C@H](O)[C@H]3O)C3COC(=O)[C@@H]32)OCO4)cc(OC)c1OP(=O)(O)O (stereo not given in full),AC50,[2],7.08 µM (active)
